Binding signal data for one sequence are collected here from PMC7862700, “An all-to-all approach to the identification of sequence-specific readers for epigenetic DNA modifications on cytosine”.

Assay in all cases: DAPPL (digital affinity profiling via proximity ligation, sequencing); 10 mM Tris-HCl pH 7.5, 50 mM NaCl, 1 mM DTT, 4% glycerol, room temperature, 30 min; GST-TFs on glutathione beads, 16-mer random dsDNA library, 0.1% formaldehyde crosslink after washing; high values mean tight binding
Holding throughout (details): protein: recombinant; tags: N-terminal GST; dsDNA, one strand shown

Experiment [1] addresses T1, ELK1 (Homo sapiens, UniProt P19419 1-428).
T1 sequence: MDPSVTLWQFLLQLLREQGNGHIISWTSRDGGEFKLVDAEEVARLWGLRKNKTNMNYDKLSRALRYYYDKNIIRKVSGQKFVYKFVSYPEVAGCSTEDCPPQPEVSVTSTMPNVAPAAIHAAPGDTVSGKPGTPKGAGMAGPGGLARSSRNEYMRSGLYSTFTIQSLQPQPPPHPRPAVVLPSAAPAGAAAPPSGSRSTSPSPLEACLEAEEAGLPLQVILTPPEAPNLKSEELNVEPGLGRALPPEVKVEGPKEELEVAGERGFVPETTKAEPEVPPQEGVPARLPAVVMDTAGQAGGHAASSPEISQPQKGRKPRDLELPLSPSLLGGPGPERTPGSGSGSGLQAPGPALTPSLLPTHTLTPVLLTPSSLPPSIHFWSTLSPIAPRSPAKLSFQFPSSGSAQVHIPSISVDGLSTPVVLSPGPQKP
In outline:
(§1)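 Beads coated with glutathione captured GST-fused human transcription factors that had been expressed in yeast, and the factors were then given DNA barcodes and pooled with a tag-only sample. The pools were incubated with 200 nmole of a random double-stranded 16-mer DNA library in Tris/NaCl/DTT/glycerol buffer for 30 min at room temperature, washed, crosslinked with 0.1% formaldehyde and proximity-ligated with BsaI/T4 ligase at 37 °C for 1 h. PCR amplification and Illumina NextSeq500 sequencing came last. Binding signal is each hexamer's read frequency for a factor divided by its frequency for the tag-only sample.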

Experiment [2] deals with T2, GABPA (Homo sapiens, UniProt Q06546 1-454).
T2 sequence: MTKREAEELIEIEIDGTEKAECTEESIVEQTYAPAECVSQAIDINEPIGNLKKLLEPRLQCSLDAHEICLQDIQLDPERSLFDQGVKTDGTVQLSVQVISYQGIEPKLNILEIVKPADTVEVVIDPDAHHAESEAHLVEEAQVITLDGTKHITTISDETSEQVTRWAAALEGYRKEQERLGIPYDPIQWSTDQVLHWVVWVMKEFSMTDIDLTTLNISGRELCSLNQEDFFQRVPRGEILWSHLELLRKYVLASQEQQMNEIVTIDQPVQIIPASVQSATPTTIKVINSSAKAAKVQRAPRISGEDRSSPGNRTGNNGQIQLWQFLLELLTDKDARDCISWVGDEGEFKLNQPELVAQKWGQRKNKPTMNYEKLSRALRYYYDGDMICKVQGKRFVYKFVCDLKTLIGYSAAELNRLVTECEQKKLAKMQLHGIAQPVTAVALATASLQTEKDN
In outline:
as §1

The target in experiment [3] is ELF1 (Homo sapiens, UniProt P32519 1-619). A digest of the protocol:
as §1

Experiment [4] deals with T3, EHF (Homo sapiens, UniProt Q9NZC4 1-300).
T3 sequence: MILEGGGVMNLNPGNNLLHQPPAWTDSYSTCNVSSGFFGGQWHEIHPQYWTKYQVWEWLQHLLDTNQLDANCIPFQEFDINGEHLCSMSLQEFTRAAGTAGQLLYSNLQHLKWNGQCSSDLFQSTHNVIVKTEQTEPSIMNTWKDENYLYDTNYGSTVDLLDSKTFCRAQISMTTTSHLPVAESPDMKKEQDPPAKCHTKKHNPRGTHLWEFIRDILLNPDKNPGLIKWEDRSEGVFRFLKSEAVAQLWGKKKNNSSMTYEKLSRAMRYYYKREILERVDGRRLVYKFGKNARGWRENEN
In outline: as §1

The target in experiment [5] is SPI1 (Homo sapiens, UniProt P17947 1-270). In outline:
as §1

In experiment [6] the target is SPIB (Homo sapiens, UniProt Q01892 1-262). A digest of the protocol: as §1
Chain of SPIB (Q01892 whole entry): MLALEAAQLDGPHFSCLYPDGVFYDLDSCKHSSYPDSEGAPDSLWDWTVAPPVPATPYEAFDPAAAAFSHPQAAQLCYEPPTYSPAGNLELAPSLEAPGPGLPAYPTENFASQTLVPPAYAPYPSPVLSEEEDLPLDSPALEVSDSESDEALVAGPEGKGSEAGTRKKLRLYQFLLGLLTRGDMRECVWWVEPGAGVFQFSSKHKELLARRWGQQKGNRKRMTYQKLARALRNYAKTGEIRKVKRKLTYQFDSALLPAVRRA
Experiment [7] concerns the target ETV5 (Homo sapiens, UniProt P41161 1-510). In outline:
as §1

For experiment [8], the target named is ELF4 (Homo sapiens, UniProt Q99607 1-663). In outline:
as §1

The target of experiment [9] is T4, ELK4 (Homo sapiens, UniProt P28324-2 1-405).
T4 sequence: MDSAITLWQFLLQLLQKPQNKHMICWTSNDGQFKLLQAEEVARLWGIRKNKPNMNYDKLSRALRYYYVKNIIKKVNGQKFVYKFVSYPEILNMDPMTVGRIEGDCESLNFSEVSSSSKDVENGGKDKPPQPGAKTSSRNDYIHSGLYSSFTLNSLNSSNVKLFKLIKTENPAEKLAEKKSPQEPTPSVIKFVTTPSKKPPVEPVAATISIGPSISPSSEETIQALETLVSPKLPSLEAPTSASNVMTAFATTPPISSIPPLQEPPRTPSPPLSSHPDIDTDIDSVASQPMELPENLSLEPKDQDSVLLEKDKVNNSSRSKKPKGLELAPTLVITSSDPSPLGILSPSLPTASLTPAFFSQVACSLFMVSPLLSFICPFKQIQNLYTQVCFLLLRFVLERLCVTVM
In outline:
as §1

Experiment [10] deals with ETV1 (Homo sapiens, UniProt P50549 1-477). A digest of the protocol:
as §1

Experiment [11] addresses T5, ERF (Homo sapiens, UniProt P50548 1-548).
T5 sequence: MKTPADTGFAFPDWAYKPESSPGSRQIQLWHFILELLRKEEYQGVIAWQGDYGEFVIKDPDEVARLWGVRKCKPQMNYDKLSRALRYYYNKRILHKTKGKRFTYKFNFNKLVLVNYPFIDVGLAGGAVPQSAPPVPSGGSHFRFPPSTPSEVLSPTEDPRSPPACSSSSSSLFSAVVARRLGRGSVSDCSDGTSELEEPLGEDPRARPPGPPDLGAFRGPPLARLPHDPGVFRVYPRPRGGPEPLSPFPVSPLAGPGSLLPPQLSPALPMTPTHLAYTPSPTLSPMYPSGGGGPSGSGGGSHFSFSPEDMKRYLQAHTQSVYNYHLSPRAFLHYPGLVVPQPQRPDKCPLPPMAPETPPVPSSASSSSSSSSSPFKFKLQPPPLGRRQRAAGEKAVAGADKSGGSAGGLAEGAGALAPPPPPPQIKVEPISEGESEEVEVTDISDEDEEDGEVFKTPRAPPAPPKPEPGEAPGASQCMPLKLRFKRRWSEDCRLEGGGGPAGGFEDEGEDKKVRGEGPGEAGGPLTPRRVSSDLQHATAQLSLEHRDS
In outline:
as §1

For experiment [12], the target named is T6, ETV3L (Homo sapiens, UniProt Q6ZN32 1-361).
T6 sequence: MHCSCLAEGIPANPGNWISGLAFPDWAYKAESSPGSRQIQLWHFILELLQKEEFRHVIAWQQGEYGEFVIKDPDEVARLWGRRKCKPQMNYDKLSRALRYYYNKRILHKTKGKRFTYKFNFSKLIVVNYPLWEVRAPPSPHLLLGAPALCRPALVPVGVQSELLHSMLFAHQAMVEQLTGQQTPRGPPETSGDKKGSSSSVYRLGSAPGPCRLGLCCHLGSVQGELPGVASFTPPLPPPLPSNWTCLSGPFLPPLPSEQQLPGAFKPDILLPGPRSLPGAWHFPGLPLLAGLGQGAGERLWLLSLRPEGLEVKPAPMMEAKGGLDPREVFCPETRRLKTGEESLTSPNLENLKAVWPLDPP
In outline:
as §1

For experiment [13], the target named is T7, ETS2 (Homo sapiens, UniProt P15036 1-469).
T7 sequence: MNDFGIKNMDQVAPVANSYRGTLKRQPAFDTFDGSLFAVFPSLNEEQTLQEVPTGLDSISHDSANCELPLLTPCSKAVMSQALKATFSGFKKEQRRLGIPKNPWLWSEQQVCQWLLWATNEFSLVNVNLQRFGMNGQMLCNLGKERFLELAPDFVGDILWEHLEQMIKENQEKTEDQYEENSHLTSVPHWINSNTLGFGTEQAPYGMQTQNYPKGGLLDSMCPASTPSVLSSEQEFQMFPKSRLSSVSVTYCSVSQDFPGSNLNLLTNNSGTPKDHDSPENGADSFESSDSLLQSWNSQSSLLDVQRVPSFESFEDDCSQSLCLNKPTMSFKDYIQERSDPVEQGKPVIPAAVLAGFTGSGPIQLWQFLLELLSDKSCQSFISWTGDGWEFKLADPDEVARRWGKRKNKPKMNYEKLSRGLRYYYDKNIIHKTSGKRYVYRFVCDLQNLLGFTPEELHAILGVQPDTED
A digest of the protocol: as §1

Experiment [14] addresses T8, SPDEF (Homo sapiens, UniProt O95238 1-335).
T8 sequence: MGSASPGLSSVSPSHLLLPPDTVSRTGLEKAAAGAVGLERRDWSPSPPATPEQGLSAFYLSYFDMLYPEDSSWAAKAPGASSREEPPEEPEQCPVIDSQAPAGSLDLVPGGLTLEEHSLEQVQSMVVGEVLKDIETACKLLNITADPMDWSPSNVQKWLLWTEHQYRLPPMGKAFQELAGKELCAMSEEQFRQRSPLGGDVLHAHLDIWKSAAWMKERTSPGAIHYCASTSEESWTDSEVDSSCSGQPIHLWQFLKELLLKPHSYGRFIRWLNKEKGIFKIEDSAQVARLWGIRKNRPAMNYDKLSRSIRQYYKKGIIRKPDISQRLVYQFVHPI
A digest of the protocol: as §1

The target in experiment [15] is T9, ETV3 (Homo sapiens, UniProt P41162-2 1-143).
T9 sequence: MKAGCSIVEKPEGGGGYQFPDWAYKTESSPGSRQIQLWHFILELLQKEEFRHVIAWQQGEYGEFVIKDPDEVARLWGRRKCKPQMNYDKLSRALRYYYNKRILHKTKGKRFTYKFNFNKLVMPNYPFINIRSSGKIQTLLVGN
A digest of the protocol: as §1

Chain of ELF4 (Q99607 whole entry): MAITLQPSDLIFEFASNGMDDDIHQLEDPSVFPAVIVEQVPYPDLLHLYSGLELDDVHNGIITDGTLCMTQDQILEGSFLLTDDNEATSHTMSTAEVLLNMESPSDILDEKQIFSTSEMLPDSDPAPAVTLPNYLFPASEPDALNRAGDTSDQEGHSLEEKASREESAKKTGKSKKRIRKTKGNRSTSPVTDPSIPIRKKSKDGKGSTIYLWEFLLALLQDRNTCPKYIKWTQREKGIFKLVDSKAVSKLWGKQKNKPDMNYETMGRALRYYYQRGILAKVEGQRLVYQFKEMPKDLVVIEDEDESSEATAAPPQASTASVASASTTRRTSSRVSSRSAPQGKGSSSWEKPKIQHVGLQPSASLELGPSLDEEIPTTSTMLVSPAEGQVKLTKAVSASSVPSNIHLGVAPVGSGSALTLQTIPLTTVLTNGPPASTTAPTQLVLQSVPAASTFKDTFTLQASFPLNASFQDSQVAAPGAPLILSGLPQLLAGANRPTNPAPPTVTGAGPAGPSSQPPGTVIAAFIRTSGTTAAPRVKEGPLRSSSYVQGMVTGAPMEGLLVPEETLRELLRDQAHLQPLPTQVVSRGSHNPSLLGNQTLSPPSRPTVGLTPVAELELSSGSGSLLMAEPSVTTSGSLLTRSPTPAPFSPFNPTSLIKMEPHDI
Chain of ETV5 (P41161 whole entry): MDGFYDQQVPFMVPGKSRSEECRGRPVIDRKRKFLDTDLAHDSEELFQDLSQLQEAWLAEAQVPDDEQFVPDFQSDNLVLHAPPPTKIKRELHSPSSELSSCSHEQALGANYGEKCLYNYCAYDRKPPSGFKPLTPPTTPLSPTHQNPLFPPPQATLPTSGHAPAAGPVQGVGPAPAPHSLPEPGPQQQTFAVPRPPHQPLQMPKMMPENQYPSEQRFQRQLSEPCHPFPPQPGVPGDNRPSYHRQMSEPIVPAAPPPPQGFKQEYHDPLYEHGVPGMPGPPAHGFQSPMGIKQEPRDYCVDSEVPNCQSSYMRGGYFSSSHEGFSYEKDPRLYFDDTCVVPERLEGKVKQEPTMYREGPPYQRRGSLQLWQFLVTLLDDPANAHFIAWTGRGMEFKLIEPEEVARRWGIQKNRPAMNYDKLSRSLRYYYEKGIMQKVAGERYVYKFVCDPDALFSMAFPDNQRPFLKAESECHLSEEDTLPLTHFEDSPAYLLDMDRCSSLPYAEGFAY
Chain of ETV1 (P50549 whole entry): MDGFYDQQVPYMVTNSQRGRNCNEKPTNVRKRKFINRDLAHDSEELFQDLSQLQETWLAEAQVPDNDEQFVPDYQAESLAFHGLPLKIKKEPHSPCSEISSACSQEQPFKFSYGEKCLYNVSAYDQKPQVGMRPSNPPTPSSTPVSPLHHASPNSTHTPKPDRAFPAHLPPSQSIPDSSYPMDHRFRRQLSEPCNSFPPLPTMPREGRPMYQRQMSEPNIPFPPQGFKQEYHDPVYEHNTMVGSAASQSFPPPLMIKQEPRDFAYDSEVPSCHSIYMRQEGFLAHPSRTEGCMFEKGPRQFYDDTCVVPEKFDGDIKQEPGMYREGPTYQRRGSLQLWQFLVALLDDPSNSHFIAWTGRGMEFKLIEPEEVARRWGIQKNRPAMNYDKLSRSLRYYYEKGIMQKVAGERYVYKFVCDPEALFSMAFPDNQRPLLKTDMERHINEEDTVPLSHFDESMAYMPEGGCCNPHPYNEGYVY
Chain of ELF1 (P32519 whole entry): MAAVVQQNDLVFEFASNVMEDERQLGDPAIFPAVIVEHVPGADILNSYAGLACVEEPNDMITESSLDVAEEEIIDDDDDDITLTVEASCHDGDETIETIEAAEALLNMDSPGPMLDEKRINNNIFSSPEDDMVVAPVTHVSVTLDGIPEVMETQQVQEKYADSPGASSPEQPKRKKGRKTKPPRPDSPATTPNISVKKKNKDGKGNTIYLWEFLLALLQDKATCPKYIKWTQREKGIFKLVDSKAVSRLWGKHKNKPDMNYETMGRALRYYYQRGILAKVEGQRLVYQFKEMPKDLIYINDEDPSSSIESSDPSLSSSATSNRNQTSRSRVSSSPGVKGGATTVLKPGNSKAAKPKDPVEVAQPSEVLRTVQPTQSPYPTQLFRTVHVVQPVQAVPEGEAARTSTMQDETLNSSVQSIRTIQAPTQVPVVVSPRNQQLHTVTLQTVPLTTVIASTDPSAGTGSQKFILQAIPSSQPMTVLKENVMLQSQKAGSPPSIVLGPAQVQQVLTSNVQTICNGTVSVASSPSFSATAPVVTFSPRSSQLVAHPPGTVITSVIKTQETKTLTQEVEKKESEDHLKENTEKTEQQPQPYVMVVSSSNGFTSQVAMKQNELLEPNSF

Regarding TGCAAG, the binding signal in experiment [1] was 1.11 fold enrichment (6-mer frequency, TF over GST control); in experiment [2] it was 1.07 fold enrichment (6-mer frequency, TF over GST control); in [3] it was 1.01 fold enrichment (6-mer frequency, TF over GST control); in experiment [4], 1.02 fold enrichment (6-mer frequency, TF over GST control); in [5], 1 fold enrichment (6-mer frequency, TF over GST control); in experiment [6], 1.04 fold enrichment (6-mer frequency, TF over GST control). In addition, the binding signal in [7] is 1.07 fold enrichment (6-mer frequency, TF over GST control); in experiment [8], 1.05 fold enrichment (6-mer frequency, TF over GST control); in experiment [9] it was 1.07 fold enrichment (6-mer frequency, TF over GST control); in experiment [10], 1.03 fold enrichment (6-mer frequency, TF over GST control); in [11], 1.01 fold enrichment (6-mer frequency, TF over GST control); in experiment [12], 1.11 fold enrichment (6-mer frequency, TF over GST control). For the same sequence, the binding signal in experiment [13] is 1.12 fold enrichment (6-mer frequency, TF over GST control); in [14], 1.11 fold enrichment (6-mer frequency, TF over GST control); in experiment [15] it was 1.07 fold enrichment (6-mer frequency, TF over GST control).
